Laboratory results as given in publication PMC4336329 (PLoS ONE, 2015).
Screen size: about 310,000 compounds; about 14,000 (4.5%) showed an effect of 50% or more. Effects have a minus sign here. Many of the other results were omitted from the sample, so strong results are more common in it than they were.

biological target: human ether-à-go-go-related gene (hERG) potassium channel (human, UniProt Q12809); experiment: primary screen, population patch clamp on CHO cells stably expressing hERG; higher = less effect of the substance
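Also: peak tail current of the secondary pulse compared with the same well before compound.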

Sequence of human ether-à-go-go-related gene (hERG) potassium channel (Q12809 whole entry, looked up): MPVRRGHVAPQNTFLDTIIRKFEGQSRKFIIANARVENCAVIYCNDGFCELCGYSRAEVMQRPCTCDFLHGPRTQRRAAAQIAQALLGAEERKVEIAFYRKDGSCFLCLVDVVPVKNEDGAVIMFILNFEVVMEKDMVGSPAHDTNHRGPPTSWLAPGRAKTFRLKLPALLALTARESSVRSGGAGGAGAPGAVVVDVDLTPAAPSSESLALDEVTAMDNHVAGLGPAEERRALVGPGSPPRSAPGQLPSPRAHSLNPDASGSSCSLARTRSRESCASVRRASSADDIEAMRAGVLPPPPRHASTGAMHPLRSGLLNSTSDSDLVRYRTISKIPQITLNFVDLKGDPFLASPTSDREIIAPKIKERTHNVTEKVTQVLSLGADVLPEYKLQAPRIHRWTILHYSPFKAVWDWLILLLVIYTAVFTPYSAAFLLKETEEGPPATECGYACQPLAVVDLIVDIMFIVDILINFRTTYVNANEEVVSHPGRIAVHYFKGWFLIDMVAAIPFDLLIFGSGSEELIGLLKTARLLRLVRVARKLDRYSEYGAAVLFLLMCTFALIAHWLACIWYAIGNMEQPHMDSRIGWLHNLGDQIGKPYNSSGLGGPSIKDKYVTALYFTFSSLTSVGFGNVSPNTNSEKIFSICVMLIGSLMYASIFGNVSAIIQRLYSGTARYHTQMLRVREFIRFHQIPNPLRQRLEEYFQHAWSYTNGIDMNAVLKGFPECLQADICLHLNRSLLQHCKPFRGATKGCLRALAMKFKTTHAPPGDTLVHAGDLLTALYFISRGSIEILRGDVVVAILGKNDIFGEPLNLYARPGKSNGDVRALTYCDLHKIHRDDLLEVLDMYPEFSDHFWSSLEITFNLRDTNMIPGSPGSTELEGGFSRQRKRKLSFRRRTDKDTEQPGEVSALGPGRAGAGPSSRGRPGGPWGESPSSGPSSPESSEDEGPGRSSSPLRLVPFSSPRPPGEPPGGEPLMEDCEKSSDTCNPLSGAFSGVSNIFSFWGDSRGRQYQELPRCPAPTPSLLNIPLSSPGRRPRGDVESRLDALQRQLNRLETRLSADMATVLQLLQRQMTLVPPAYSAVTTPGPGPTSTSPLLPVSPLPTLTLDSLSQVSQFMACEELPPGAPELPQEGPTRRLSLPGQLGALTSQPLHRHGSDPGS

| Compound | hERG current change (%, negative = inhibition) at 10uM [%] |
| --- | --- |
| O=C1COc2ccc(S(=O)(=O)CCC(=O)N3CCN(c4ccccc4)CC3)cc2N1 | -13.1 |
| O=C(COC(=O)c1cc(S(=O)(=O)N2CCOCC2)cs1)c1ccccc1 | -0.734 |
| c1coc(CNc2ncnc3sc4c(c23)CCCCC4)c1 | -39.4 |
| Cc1ccc(-c2nnc(N(C)C(=O)c3ccncc3)s2)cn1 | 1.62 |
| Nc1ccc(C(=O)OCc2ccncc2)cc1[N+](=O)[O-] | -28.7 |
| COCCCn1c(SCC(=O)Nc2ccc(C(C)=O)cc2)nc2ccccc2c1=O | -51.5 |
| Cc1ccc(S(=O)(=O)NCc2ccc(C(=O)N3CCN(c4ccccn4)CC3)cc2)cc1 | -33.6 |
| Cc1c(OC(=O)c2ccc([N+](=O)[O-])cc2)c2c(c[n+]1C)COC(C)(C)OC2.[I-] | 9.15 |
| COc1ccc2nc(NC(=O)C3COc4ccccc4O3)sc2c1 (centres unmarked) | 0.282 |
| C#Cc1ccc([C@H]2C=C(C(=O)O)O[C@@H](OCc3ccc(CO)cc3)C2)cc1 | 9.26 |
| CCN(CC)c1ccc(NC(=O)CSc2nnc(N)s2)cc1C | 2.78 |
| COC(=O)c1ccccc1NC(=O)c1cccc(COc2ccccc2Cl)c1 | 10.6 |
| COCCn1c(=N)c(C(=O)NCc2ccco2)cc2c(=O)n3ccccc3nc21 | -78.1 |
| O=C1C(Oc2ccc(Cl)cc2)C(c2ccc3c(c2)OCO3)N1CC1CCCO1 (centres unmarked) | -28.3 |
| CCN(CC(=O)NC(C)(C)C)C(=O)C(c1ccccc1)c1ccccc1 | 23.5 |
| Cc1cccn2c(=O)nc(SCC(=O)N3CCC(Cc4ccccc4)CC3)nc12 | -78.9 |
| O=c1cccc2n1CC1CC2CN(S(=O)(=O)c2ccccc2)C1 (centres unmarked) | -3.59 |
| CCOC(=O)N1CCN(S(=O)(=O)c2ccc(-n3cnnn3)cc2)CC1 | -61.4 |
| Cn1c(SCC(=O)NC(=O)c2cccc([N+](=O)[O-])c2)nnc1-c1ccc(F)cc1 | -23.3 |
| O=C(CNc1cc(S(=O)(=O)N2CCOCC2)ccc1NCC1CCCO1)Nc1ccc(C(F)(F)F)cc1 (centres unmarked) | -30.4 |
| O=C(CCn1c(=S)oc2ccccc21)N1CCN(c2ccc(F)cc2)CC1 | -25.3 |
| Cc1cc(N2CCOCC2)nc2ccc(NC(=S)NCCC(C)C)cc12 | -64.1 |
| CCN1CCN(c2ccc(S(=O)(=O)N3CCOCC3)cc2NC(=O)CCC(C)C)CC1 | -26.3 |
| CCOC(=O)c1[nH]ncc1CN1CCC(Cc2ccccc2)(C(=O)OCC)CC1 | -35.3 |

| Compound | hERG current change (%, negative = inhibition) at 10uM [%] |
| --- | --- |
| COc1ccc(CN2CCN(Cc3c[nH]c4ccccc34)CC2CCO)c(F)c1 (centres unmarked) | -41.4 |
| O=C(CCc1ccccc1)Nc1ccc(S(=O)(=O)N2CCOCC2)cc1 | -28.1 |
| Cc1cc(F)ccc1NC(=O)c1ccc(NS(=O)(=O)c2cc(C(C)(C)C)ccc2C)cc1 | 0.887 |
| Cc1n[nH]c(=O)n1-c1ccc(C(C)C)cc1 | 18.4 |
| NS(=O)(=O)c1cccc(NC(=O)c2cccnc2Oc2ccccc2)c1 | 12.7 |
| Cc1cc(C(=O)NCCN2C(=O)S/C(=C\c3cccs3)C2=O)ccc1[N+](=O)[O-] | -1.91 |
| Cc1cccc(C)c1OCC(O)CN1CCN(c2ccccc2)CC1.Cl (centres unmarked) | -53.1 |
| Cc1cccc(C)c1NC(=O)C1c2cccc[n+]2CC(=O)N1Cc1cccs1.[I-] (centres unmarked) | 4.89 |
| CCc1cc2c(=O)n(-c3ccccc3)cnc2s1 | 5.13 |
| O=C(COc1ccc(Br)cc1)N1CCOCC1 | -0.627 |
| O=C(c1ccc(Cn2c(=O)[nH]c3ccccc3c2=O)cc1)N1CCN(c2ccccn2)CC1 | 0.196 |
| Fc1ccccc1C1c2[nH]c3ccccc3c2CCN1Cc1cccn1-c1ncccn1 (centres unmarked) | -50.6 |
| O=C(CCN1CCN(c2ccccc2)CC1)N/N=C/c1ccc([N+](=O)[O-])o1 | -73.4 |
| CC(=O)N1CCN(c2ccc([N+](=O)[O-])cc2C=C2C(=O)NC(=O)NC2=O)CC1 | -56.6 |
| CCN1CCN(Cc2cc(=O)oc3ccc(Cl)cc23)CC1 | -15 |
| Cc1ccc(-n2cc(CN(C)Cc3nccn3C)c(-c3cccc(C)c3)n2)cc1 | -16.1 |
| CCSc1ccccc1C(=O)Nc1cccnc1 | -5.83 |
| Cc1ccc(Cl)c2sc(N3CCN(C(=O)c4ccco4)CC3)nc12 | -10.3 |
| Cc1nnc(SCC(=O)OC2CC(C)CCC2C(C)C)[nH]c1=O (centres unmarked) | 11.1 |
| CCn1cc(CN2CCN(CCC(C)C)C(CCO)C2)c2ccccc21 (centres unmarked) | -31.9 |
| COc1cc2nc(C3CCC3)n(NC(=O)C(OC(C)=O)c3ccccc3)c(=O)c2cc1OC (centres unmarked) | 9.45 |
| O=C(Nc1ccc(Br)cc1)N1CCCC(O)C1 (centres unmarked) | 6.54 |
| C[C@@H]1NC(=O)c2cc([N+](=O)[O-])cc(I)c2NCC[C@@H](C(N)=O)NC(=O)[C@H](CC(N)=O)NC1=O | 11.2 |
